Experimental data reported in PubChem BioAssay (Tox21).
Records with an inconclusive call do not appear. Values without a mark were called inactive. Calls of active or inactive are those of the source. Calls come from the whole dose curve.
% is set by controls: 0 for no effect and ±100 for the full control effect.

Experiment: p53 small molecule agonists, cell-based qHTS assay with human liver microsomes (AID 1963577);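 note: p53 response element beta-lactamase reporter cells with liver microsomes plus NADPH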
Conditions: HCT-116 p53RE-bla with human liver microsomes, ratio, 16 h; series mostly up to 66 µM; activation: at the top concentration
From the text: National Center for Advancing Translational Sciences [NCATS]
Division of Preclinical Innovation [DPI]
U.S. Environmental Protection Agency [EPA]
National Institutes of Environmental Health Sciences [NIEHS]
National Toxicology Program [NTP]
U.S. Food and Drug Administration [FDA]
p53, a tumor suppressor protein, is activated following cellular insult, including DNA damage and other cellular stresses. The activation of p53 regulates cell fate by inducing DNA repair, cell cycle arrest, apoptosis, or cellular senescence. The activation of p53, therefore, is a good indicator of DNA damage and other cellular stresses. […] The activation of the reporter gene under culture conditions can be detected by fluorescence intensity.
Tox21 Assay Protocol Summary:
The p53RE-bla cells were dispensed at 4,000cells/3ul/well in 1536-well black-clear bottom plates. After the assay plates were incubated at 37 C, 5% CO2 incubator for 5 hours, 23 nL of compounds dissolved in DMSO, positive controls or DMSO only was transferred to the assay plate. Following compound addition, 3 uL of human liver microsomes (XenoTech, Kansas City, KS) at final concentration of 0.5 mg/mL and 1uL of Beta-Nicotinamide adenine dinucleotide 2-phosphate (NADPH) at final concentration of 0.5 mg/mL were transferred to the assay plate. The plates were incubated at 37 C for 16 hours. 1 uL of LiveBLAzer detection mixture was added to each well and the plates were incubated at room temperature in the dark for 2 h.
For `COC(=O)Nc1nc2ccc(C(=O)c3ccccc3)cc2[nH]1`, the “activation” value was -11.9% [at 30.3 µM]. With `CC1CCCCN1CCCOC(=O)c1ccc(OC2CCCCC2)cc1` (stereo not given) the “activation” value was 1.09% [at 30.3 µM]. With `O=S(=O)(O)c1cc(S(=O)(=O)O)c2c(N=Nc3ccccc3)c(O)ccc2c1` the Potency was “inactive”. For `Cc1cc2c(C(C)C)c(O)c(O)c(C=O)c2c(O)c1-c1c(C)cc2c(C(C)C)c(O)c(O)c(C=O)c2c1O`, the “activation” value was -6.64% [at 30.3 µM]. With `CCN(CC)CCCN(c1ccccc1)C1Cc2ccccc2C1` the “activation” value was 0.0637% [at 30.3 µM]. For `O=c1[nH]nc(-c2ccc([N+](=O)[O-])o2)o1`, the “activation” value was 0.595%. In the case of `CCCn1cc[n+](C)c1C`, the “activation” value is reported as 0.347%. With `CC(Cc1ccc(O)c(O)c1)C(C)Cc1ccc(O)c(O)c1` (stereo not given) the “activation” value was -13.4%. With `CC(=O)Oc1ccc(C(=C2CCCCC2)c2ccc(OC(C)=O)cc2)cc1` the “activation” value was -0.393% [at 30.3 µM]. With `CCN(CC)CC` the “activation” value was -0.644%. In the case of `CCCCNc1cc(C(=O)O)cc(S(N)(=O)=O)c1Oc1ccccc1`, the “activation” value is reported as -1.61% [at 30.3 µM]. Work on `c1ccc2sc(SSc3nc4ccccc4s3)nc2c1` yielded an activation of 13.9% [at 13.5 µM]. For `C=Cc1ccc(S(=O)(=O)O)cc1`, the “activation” value was -13.7%. In the case of `C[C@@H](NCCCc1cccc(C(F)(F)F)c1)c1cccc2ccccc12`, the “activation” value is reported as -0.226% [at 30.3 µM]. With `Cc1ccc(O)c(O)c1` the “activation” value was -0.505%. Compound `CCN1/C(=C/C=C/c2sc3ccccc3[n+]2CC)Sc2ccccc21` has an activation of 15.3% [at 13.5 µM]. With `CNCC[C@@H](Oc1ccccc1C)c1ccccc1` the “activation” value was -0.5% [at 30.3 µM]. For `O=C(OCCOCCOCCOC(=O)c1ccccc1)c1ccccc1`, the “activation” value was -6.02%. With `CC(=O)c1ccc2c(c1)N(CCCN1CCC(CCO)CC1)c1ccccc1S2` the “activation” value was -14.1% [at 30.3 µM]. In the case of `CCC(C)OC(=O)N1CCCCC1CCO` (stereo not given), the “activation” value is reported as 1.34%. With `O=[N+]([O-])c1cc(N(CCO)CCO)ccc1NCCO` the Potency was “inactive”. With `CCc1nn(CCCN2CCN(c3cccc(Cl)c3)CC2)c(=O)n1CCOc1ccccc1` the “activation” value was -5.55% [at 30.3 µM]. With `C=C/C=C/C=C/CCCCC` the activation was -4.49% [at 13.5 µM]. For `N#C/C(=C1/SC[C@@H](c2ccc(Cl)cc2Cl)S1)n1ccnc1`, the “activation” value was -8.14% [at 30.3 µM]. For `CC(C)(c1ccc(Oc2ccc(N)cc2)cc1)c1ccc(Oc2ccc(N)cc2)cc1`, the “activation” value was -13.3%. With `Cc1cc(O)ccc1O` the “activation” value was -2.34%. For `Nc1cccc2c(N)cccc12`, the “activation” value was -5.56%. With `CS(C)=O` the “activation” value was -1.58%. With `Cc1ccc(Cl)c(N)c1Cl` the “activation” value was 5.73%. In the case of `Sc1nc2ccccc2s1`, the “activation” value is reported as 0.683%. With `C=CC(=O)OCCC#N` the “activation” value was 0.847%. In the case of `COc1cc([C@@H]2c3cc4c(cc3[C@@H](O[C@@H]3O[C@@H]5CO[C@@H](C)O[C@H]5[C@H](O)[C@H]3O)[C@H]3COC(=O)[C@H]23)OCO4)cc(OC)c1O`, the “activation” value is reported as 4.92%. With `CC(C)CCOC(=O)c1ccc(N(C)C)cc1` the “activation” value was 0.0605% [at 30.3 µM]. With `O=C(Nc1ncc([N+](=O)[O-])s1)c1cccs1` the “activation” value was 0.435% [at 30.3 µM]. For `C=CC(=O)OCCCCCCOC(=O)C=C`, the Potency was “inactive”. For `CCCCCC(CO)CCC` (stereo not given), the “activation” value was -2.1%. With `Fc1ccccc1[C@@H](F)COC1CCC(Nc2ncnc3[nH]ncc23)CC1` (stereo not given in full) the “activation” value was -16.1%. Compound `C[C@](N)(Cc1ccc(O)cc1)C(=O)O` has an activation of 3.02% [at 5.99 µM]. With `Oc1c(I)cc(Cl)c2cccnc12` the Potency was “inactive”. With `COC(=O)CCCCCCCC(=O)OC` the “activation” value was -1.57%.
